Assay results as given in PubChem BioAssay AID1159580 (chemical genetic matrix, 2015).
In all, about 5,500 compounds went through this assay and about 2,000 (36%) were called active. Inconclusive results (about 18%) are left out. Cut-off read from the data, not from the text of the source: active = normalized growth mostly below about 0.91 (no sharp cut-off); inconclusive = no clear call, values can overlap the other calls; inactive = mostly above about 0.92. Some of the results follow.

Assay: chemical genetic growth profiling, strain panel (AID 1159580);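 note: tested at 20 µM; growth read once vehicle control cultures reached saturation at 30 °C; 1 = growth at the plate median or of vehicle wells; lower values mean less growth of the strain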
Settings: growth OD

Measured: normalized growth

COc1c(O)cc2c(c1O)[C@H]1O[C@H](CO)[C@@H](O)[C@H](O)[C@@H]1OC2=O
inactive: S. cerevisiae deletion strains, locus YKL009W, strain mrt4, hits give low values 1.01 | S. cerevisiae deletion strains, locus YKL068W, hits give low values 1.01 | S. cerevisiae deletion strains, locus YKL085W, strain MDH1 (second series), hits give low values 1 | S. cerevisiae deletion strains, locus YKL085W, strain MDH1, hits give low values 1 | S. cerevisiae deletion strains, locus YKL160W, strain elf1, hits give low values 1.03 | S. cerevisiae deletion strains, locus YKL190W, strain CNB1, hits give low values 0.975 | S. cerevisiae deletion strains, locus YKR001C, strain vps1, hits give low values 1.01 | S. cerevisiae deletion strains, locus YKR026C, strain gcn3, hits give low values 1.01 | S. cerevisiae deletion strains, locus YKR091W, strain srl3, hits give low values 1.02 | S. cerevisiae deletion strains, locus YLL001W, strain dnm1, hits give low values 1.03 | S. cerevisiae deletion strains, locus YLL026W, hits give low values 1.01 | S. cerevisiae deletion strains, locus YLL041C, strain sdh2, hits give low values 1.02 | S. cerevisiae deletion strains, locus YLR027C, strain aat2, hits give low values 1.02 | S. cerevisiae deletion strains, locus YLR039C, strain RIC1, hits give low values 1.04 | S. cerevisiae deletion strains, locus YLR058C, strain SHM2, hits give low values 0.986 | S. cerevisiae deletion strains, locus YLR102C, strain apc9, hits give low values 1 | S. cerevisiae deletion strains, locus YLR113W, strain HOG1, hits give low values 0.985 | S. cerevisiae deletion strains, locus YLR221C, strain rsa3, hits give low values 1.02 | S. cerevisiae deletion strains, locus YLR258W, strain gsy2, hits give low values 1.04 | S. cerevisiae deletion strains, locus YLR262C, strain YPT6 (second series), hits give low values 1.06 | S. cerevisiae deletion strains, locus YLR262C, strain YPT6, hits give low values 1.07 | S. cerevisiae deletion strains, locus YLR268W, strain sec22, hits give low values 1.01 | S. cerevisiae deletion strains, locus YLR320W, strain mms22, hits give low values 1.05 | S. cerevisiae deletion strains, locus YLR330W, strain CHS5, hits give low values 1.01 | S. cerevisiae deletion strains, locus YLR342W, strain FKS1 (second series), hits give low values 0.902 | S. cerevisiae deletion strains, locus YLR342W, strain FKS1, hits give low values 1.02 | S. cerevisiae deletion strains, locus YLR357W, strain rsc2, hits give low values 1.01 | S. cerevisiae deletion strains, locus YLR370C, strain arc18, hits give low values 1.02 | S. cerevisiae deletion strains, locus YLR371W, strain rom2, hits give low values 1.01 | S. cerevisiae deletion strains, locus YLR384C, strain iki3, hits give low values 1.01 | S. cerevisiae deletion strains, locus YLR418C, strain cdc73, hits give low values 1.02 | S. cerevisiae deletion strains, locus YML016C, strain PPZ1, hits give low values 1 | S. cerevisiae deletion strains, locus YML032C, strain rad52, hits give low values 0.999 | S. cerevisiae deletion strains, locus YML120C, strain ndi1, hits give low values 1.03 | S. cerevisiae deletion strains, locus YML124C, strain tub3, hits give low values 1.01 | S. cerevisiae deletion strains, locus YMR058W, strain fet3, hits give low values 1.01 | S. cerevisiae deletion strains, locus YMR078C, strain ctf18, hits give low values 1.01 | S. cerevisiae deletion strains, locus YMR125W, strain sto1, hits give low values 1.02 | S. cerevisiae deletion strains, locus YMR129W, hits give low values 1.02 | S. cerevisiae deletion strains, locus YMR205C, strain PFK2, hits give low values 1.03 | S. cerevisiae deletion strains, locus YMR223W, strain ubp8, hits give low values 0.993 | S. cerevisiae deletion strains, locus YMR231W, strain pep5, hits give low values 1.02 | S. cerevisiae deletion strains, locus YMR263W, strain SAP30, hits give low values 0.993 | S. cerevisiae deletion strains, locus YMR307W, strain GAS1, hits give low values 0.828 | S. cerevisiae deletion strains, locus YNL067W, strain RPL9B, hits give low values 0.97 | S. cerevisiae deletion strains, locus YNL071W, strain lat1, hits give low values 1.03 | S. cerevisiae deletion strains, locus YNL128W, strain TEP1, hits give low values 1.01 | S. cerevisiae deletion strains, locus YNL153C, strain GIM3, hits give low values 0.999 | S. cerevisiae deletion strains, locus YNL183C, strain NPR1, hits give low values 0.933 | S. cerevisiae deletion strains, locus YNL209W, strain ssb2, hits give low values 1.02 | S. cerevisiae deletion strains, locus YNL233W, strain BNI4, hits give low values 0.939 | S. cerevisiae deletion strains, locus YNL248C, strain rpa49, hits give low values 1.01 | S. cerevisiae deletion strains, locus YNL250W, strain rad50, hits give low values 1.02 | S. cerevisiae deletion strains, locus YNL271C, strain bni1, hits give low values 1.02 | S. cerevisiae deletion strains, locus YNL298W, strain CLA4, hits give low values 1.02 | S. cerevisiae deletion strains, locus YNL307C, strain MCK1, hits give low values 1.01 | S. cerevisiae deletion strains, locus YNL322C, strain KRE1 (second series), hits give low values 1.02 | S. cerevisiae deletion strains, locus YNR049C, strain mso1, hits give low values 1.02 | S. cerevisiae deletion strains, locus YNR052C, strain pop2, hits give low values 0.998 | S. cerevisiae deletion strains, locus YOL006C, strain TOP1, hits give low values 0.973 | S. cerevisiae deletion strains, locus YOL012C, strain htz1 0.964 | S. cerevisiae deletion strains, locus YOL147C, strain pex11, hits give low values 1 | S. cerevisiae deletion strains, locus YOR001W, strain rrp6, hits give low values 1.01 | S. cerevisiae deletion strains, locus YOR061W, strain CKA2, hits give low values 0.995 | S. cerevisiae deletion strains, locus YOR069W, strain VPS5, hits give low values 0.985 | S. cerevisiae deletion strains, locus YOR070C, strain gyp1, hits give low values 1.01 | S. cerevisiae deletion strains, locus YOR080W, strain dia2, hits give low values 1.02 | S. cerevisiae deletion strains, locus YOR083W, strain WHI5, hits give low values 1.03 | S. cerevisiae deletion strains, locus YOR106W, strain vam3, hits give low values 1.02 | S. cerevisiae deletion strains, locus YOR136W, strain idh2, hits give low values 1.02 | S. cerevisiae deletion strains, locus YOR144C, strain elg1, hits give low values 1.01 | S. cerevisiae deletion strains, locus YOR184W, strain ser1, hits give low values 1.02 | S. cerevisiae deletion strains, locus YOR231W, strain MKK1, hits give low values 0.961 | S. cerevisiae deletion strains, locus YOR265W, strain rbl2, hits give low values 1.02 | S. cerevisiae deletion strains, locus YOR270C, strain vph1, hits give low values 1.06 | S. cerevisiae deletion strains, locus YOR290C, strain snf2, hits give low values 0.992 | S. cerevisiae deletion strains, locus YOR316C, strain cot1, hits give low values 1.01 | S. cerevisiae deletion strains, locus YPL051W, strain arl3, hits give low values 1.01 | S. cerevisiae deletion strains, locus YPL055C, strain LGE1, hits give low values 0.967 | S. cerevisiae deletion strains, locus YPL078C, strain atp4, hits give low values 1.03 | S. cerevisiae deletion strains, locus YPL106C, strain sse1, hits give low values 1.02 | S. cerevisiae deletion strains, locus YPL240C, strain hsp82, hits give low values 1.02 | S. cerevisiae deletion strains, locus YPL241C, strain CIN2, hits give low values 0.991 | S. cerevisiae deletion strains, locus YPL256C, strain CLN2, hits give low values 0.935 | S. cerevisiae deletion strains, locus YPR119W, strain clb2, hits give low values 1.01 | S. cerevisiae deletion strains, locus YPR141C, strain kar3, hits give low values 1.01 | S. cerevisiae deletion strains, locus YPR163C, strain tif3, hits give low values 1 | S. cerevisiae deletion strains, locus YPR167C, strain met16, hits give low values 1.02 | S. cerevisiae deletion strains, strain wtn01, hits give low values 1.01 | S. cerevisiae strains, strain wild type, hits give low values 0.957
